Compound activity as filed in PubChem.
Compounds with a hit are over-represented: about 6% of the library has one in this group of screens.
D1 antagonist: blocks dopamine activation of the human D1 receptor; P21728; HEK293 TREx D1 cells, calcium flux, dopamine EC80; hits give low values; activity change, negative = inhibition, % at 10 µM; hit rate 3.2% among 360,000; AID 504652; in the data active = activity change below about -30%
Target sequence (P21728 whole entry, looked up): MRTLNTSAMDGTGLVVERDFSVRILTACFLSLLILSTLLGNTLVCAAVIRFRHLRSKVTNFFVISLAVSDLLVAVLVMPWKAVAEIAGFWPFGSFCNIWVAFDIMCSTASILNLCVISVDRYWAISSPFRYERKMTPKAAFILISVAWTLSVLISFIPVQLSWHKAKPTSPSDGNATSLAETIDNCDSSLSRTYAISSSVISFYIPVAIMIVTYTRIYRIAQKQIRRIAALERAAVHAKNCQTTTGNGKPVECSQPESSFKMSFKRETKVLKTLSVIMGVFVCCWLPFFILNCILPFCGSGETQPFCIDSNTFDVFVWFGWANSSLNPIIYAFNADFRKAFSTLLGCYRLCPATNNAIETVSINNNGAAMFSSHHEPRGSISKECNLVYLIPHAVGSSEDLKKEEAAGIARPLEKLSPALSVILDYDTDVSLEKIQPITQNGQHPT
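Tetracycline-induced HEK293 T-REx cells with force-coupled D1 receptor were loaded with a no-wash calcium dye. Compound was added after a 10 s baseline and read kinetically for 180 s; EC80 dopamine was then added and calcium flux followed another 180 s.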
D1 agonist: activates the human D1 dopamine receptor | P21728 | HEK293 T-REx D1 cells, calcium flux, agonist mode | activation, % at 2 µM | hit rate 1% among 360,000 | AID 504660; in the data active = activation above about 30%
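Agonism was scored from calcium flux recorded over 180 s (1 read/s) after pintool compound addition, following a 10-cycle baseline. Cells were inducible force-coupled HEK293 TREx D1, plated overnight at 30 C and loaded with no-wash calcium dye.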
D1 potentiator: potentiators of human D1 dopamine receptor; HEK293 TREx D1 cells, calcium flux, dopamine EC20 potentiation; P21728; AID 504651; hit rate 0.036% among 360,000; potentiation, % at 10 µM; in the data active = potentiation above about 30%
D3 ag: D3 dopamine receptor (human) agonism; hit rate 0.58% among 410,000; max activation, %; AID 652048; D3R DiscoveRx beta-arrestin cells, luminescence, 90 min; P35462; in the data active = max activation above about 30%
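Agonist-mode cell screen: cells plated at 1500/well and incubated overnight at 37 °C, then exposed to library compounds for 90 min at 37 °C. Detection reagent was added for 30–60 min at room temperature, and luminescence was read.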
D3 antag: D3 dopamine receptor (human) antagonism; P35462; D3R cells, DiscoveRx beta-arrestin luminescence, antagonist mode; hits give low values; max response, negative = inhibition, %; hit rate 2.5% among 360,000; AID 652054; in the data active = max response below about -50%; inconclusive = no clear call, values can overlap the other calls
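Cells expressing the human receptor were seeded at 1500 cells/well, incubated overnight at 37 degrees C in 5% CO2, then exposed to library compounds with dopamine controls for 90 minutes at 37 degrees C before luminescent detection.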
Of the large screens only hits and unclear results are named; the others gave an inactive call.

COc1cccc(-n2c(=O)c3cc(OC)c(OC)cc3n(CC(=O)Nc3ccc(F)cc3)c2=O)c1	none (no result: D3 antag)
Cc1ccc(S(=O)(=O)N2CCN(C)CC2)cc1[N+](=O)[O-]	none
CCOC(=O)c1ccc(NC(=O)c2ccccc2[N+](=O)[O-])cc1	none
c1ccc2c(c1)OC(CCCN1CCCCC1)c1ccccc1S2 (centres undefined)	D1 antagonist -85
COc1cccc(Nc2sc(C(=O)c3ccc4c(c3)OCO4)c(N)c2S(=O)(=O)c2ccccc2)c1	none (no result: D3 antag)
COc1ccc(-c2nsc(NC(=O)c3ccccc3Br)n2)cc1	none (no result: D3 antag)
Cc1cc2c(s1)c1cnn(Cc3c(F)cccc3F)c(=O)c1n2C	none (no result: D3 ag, D3 antag)
O=C(O)/C=C/C(=O)N1CCN(c2ccccc2F)CC1	D3 antag -70.2
CN(C(=O)COC(=O)c1ccccc1Nc1ccccc1)C1CCS(=O)(=O)C1 (centres undefined)	D3 antag inconclusive
CC(NC(=O)c1ccc(Cl)cc1Cl)C(c1ccccc1)N1CCOCC1 (centres undefined)	none
O=C(COC(=O)CCOc1ccccc1)Nc1ncc(Cl)cc1Cl	D1 antagonist -60
O=C(NCCc1ccccc1)c1cc(Sc2cccc(Cl)c2)nc2ccccc12	D1 antagonist -43 (no result: D3 antag)
CCOC(=O)c1c(C)oc2nc(C)nc(NCc3cccc(Cl)c3)c12	none (no result: D3 antag)
Cc1ccccc1NS(=O)(=O)c1cccc2nonc12	none
CCCCC(=O)Nc1ccc(C(=O)NCCc2ccccc2)cc1	D3 antag -62
CCOC(=O)c1cc2sccc2n1CC(=O)Nc1ccc(OC)cc1OC	D1 antagonist -39
Cc1oc(-c2ccc(Cl)cc2)nc1Cn1c(=O)cc(C)c2c(C)nn(-c3cccc(F)c3)c21	none (no result: D3 antag)
O=C(c1ccc2c(c1)N(Cc1ccc(F)cc1)C(=O)c1ccccc1S2=O)N1CCC(Cc2ccccc2)CC1 (centres undefined)	none (no result: D3 antag)
CCN(CC)C(=O)Cn1cc(S(=O)(=O)CC(=O)Nc2cc(C)on2)c2ccccc21	D3 antag -51 (no result: D1 antagonist, D1 agonist, D1 potentiator)
CC(C)(C)C1CCc2c(sc(NC(=O)c3ccccc3F)c2C(=O)NCc2ccco2)C1 (centres undefined)	none (no result: D3 antag)
CCN(CC)CCOC(=O)c1ccc(NC(=O)/C=C/c2cccs2)cc1	D3 antag -101
CCCCC(c1nnnn1CC1CCCO1)N1CCN(c2ccccc2)CC1 (centres undefined)	none
c1ccc(CN2CCN(Cc3c[nH]c4ccccc34)CC2)cc1	D3 antag -60
O=C(CN1C(=O)c2cccnc2Oc2ccc(Cl)cc21)NCCCN1CCCCC1	D1 antagonist -38.2 (no result: D3 antag)
N#Cc1c(-c2ccccc2)nc(-c2ccncc2)[nH]c1=O	none
CC1=Nc2ccccc2/C1=C/c1nc(-c2ccc(C)s2)oc1O	D1 agonist 73
O=C(CN1CCC(n2nnc3cc(F)ccc32)CC1)Nc1ccc2c(c1)CCC2	D3 antag -76
CN(C)CCCn1c(=S)[nH]c2ccccc2c1=O	none
Cc1cccc(Nc2ncnc3c2cnn3C)c1C	none (no result: D3 antag)
Cc1cccc(NC(=O)C2CCCN(S(=O)(=O)c3cccc4nonc34)C2)c1C (centres undefined)	none (no result: D3 antag)
CCC1CCc2sc(C(=O)NCC(c3ccc(OC)cc3)N3CCCC3)cc2C1 (centres undefined)	D3 antag -89
COc1cc(CCC(=O)Nc2ncc(C)s2)cc(OC)c1OC	none
Cc1ccc(N2C(S)=C(C#N)C(=O)NC2c2ccco2)cc1 (centres undefined)	D1 antagonist -47
Cc1ccc(NC(=O)CSc2ncc3c(n2)-c2ccccc2N(C)S3(=O)=O)c(Cl)c1	none (no result: D3 antag)
Cc1cccc(Nc2nnc(-c3ccc(C)c(S(=O)(=O)N4CCN(C)CC4)c3)c3ccccc23)c1	D1 antagonist -44 (no result: D3 antag)
OC(CNCc1ccccc1)COc1ccccc1 (centres undefined)	none
CC(=O)Nc1ccc(NC(=O)c2nc(S(=O)(=O)Cc3ccc(F)cc3)ncc2Cl)cc1	none (no result: D3 antag)
Cc1ccccc1C1C(C#N)=C2N=C(N)c3c(sc4c3CCCCC4)N2C2=C1C(=O)CC(C)(C)C2 (centres undefined)	D3 antag -60.8
CC(C)(C)NS(=O)(=O)c1ccc(OCC(=O)Nc2ccc3c(c2)OCCO3)cc1	D1 antagonist -30.1
Cc1ccc(C)c(S(=O)(=O)NCc2cccnc2)c1	none
CC1CS(=O)(=O)CCN1/N=C/c1ccc([N+](=O)[O-])o1 (centres undefined)	none (no result: D1 antagonist, D1 agonist, D1 potentiator, D3 antag)
CCCOc1ccc(OC(=O)c2ccc(Br)o2)cc1	D1 antagonist -43, D1 agonist 94
CCN(CC)CCOC(=O)C(c1ccccc1)c1ccccc1	D3 antag -67
Cc1cc(C)cc(C(O)c2ncc(-c3ccc4ccccc4c3)[nH]2)c1 (centres undefined)	D3 antag -55.9 (no result: D1 antagonist, D1 agonist, D1 potentiator)
O=[N+]([O-])c1cnccc1Nc1ccccc1	none
Oc1oc(-c2cccc3ccccc23)nc1/C=N/c1nccs1	D1 agonist 43.6, D3 antag inconclusive
O=C1C=C(NCc2ccccc2)c2ccccc2C1=O	D3 antag -71
CCOc1ccc(C(=O)NCCc2sc3nc(-c4ccc(Cl)cc4)nn3c2C)cc1OCC	none (no result: D1 antagonist, D3 antag)
CC(OC(=O)c1ncc(Cl)c(Cl)c1Cl)C(=O)NC1CCCCC1C (centres undefined)	D1 antagonist -32
COc1nnc(-c2ccc(N3CCOCC3)c(NC(=O)c3ccco3)c2)c2ccccc12	D1 antagonist -92
Cc1cccc(-c2nc3nc(C)cc(NC(C)c4ccccc4)n3n2)c1 (centres undefined)	none (no result: D3 antag)
O=C(CN1CCC(C(=O)c2ccc(Cl)cc2)CC1)Nc1ccc2c(c1)OCCO2	D3 antag -76
Oc1sc(C=Nc2ccccc2)c2ccccc12	D1 agonist 171.6
OCC1(CCCc2ccccc2)CCN(C2CCC2)CC1	none
COc1ccc(C(CNC(=O)c2cccc(Br)c2)N2CCCC2)cc1 (centres undefined)	D3 antag -87
CC(C)c1ccc(NC(=O)N2CCN(c3ccc(Cl)c(Cl)c3)CC2)cc1	none (no result: D3 antag)
CN(C)C(CNC(=O)c1ccc(C2SCCS2)cc1)c1ccccc1 (centres undefined)	D3 antag -53
